Experimental data published in publication PMC7862700, “An all-to-all approach to the identification of sequence-specific readers for epigenetic DNA modifications on cytosine”.

Experiments:
Assay in all cases: DAPPL (digital affinity profiling via proximity ligation, sequencing); 10 mM Tris-HCl pH 7.5, 50 mM NaCl, 1 mM DTT, 4% glycerol, room temperature, 30 min; GST-TFs on glutathione beads, 16-mer random dsDNA library, 0.1% formaldehyde crosslink after washing; high values mean tight binding
[1] = target: T1, FLI1 (Homo sapiens, UniProt Q01543 1-452); conditions: protein: recombinant; tags: N-terminal GST; dsDNA, one strand shown
T1 sequence: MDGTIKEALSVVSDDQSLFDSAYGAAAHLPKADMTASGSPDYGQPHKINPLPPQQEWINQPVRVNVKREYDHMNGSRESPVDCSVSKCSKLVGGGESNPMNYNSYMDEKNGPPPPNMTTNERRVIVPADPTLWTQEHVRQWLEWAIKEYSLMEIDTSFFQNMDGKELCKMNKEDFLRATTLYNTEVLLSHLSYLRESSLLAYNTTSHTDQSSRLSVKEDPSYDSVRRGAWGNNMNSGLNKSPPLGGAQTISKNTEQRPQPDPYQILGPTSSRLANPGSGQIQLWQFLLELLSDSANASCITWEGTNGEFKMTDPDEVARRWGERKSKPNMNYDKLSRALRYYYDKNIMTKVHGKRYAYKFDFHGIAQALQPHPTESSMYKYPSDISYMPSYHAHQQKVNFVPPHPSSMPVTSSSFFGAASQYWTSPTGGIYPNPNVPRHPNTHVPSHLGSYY
In short: (§1)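 A tag-only sample was pooled with DNA-barcoded human transcription factors that had been expressed in yeast as GST fusions and captured on glutathione beads. The pools were incubated for 30 min at room temperature with 200 nmole of a random double-stranded 16-mer DNA library in Tris/NaCl/DTT/glycerol buffer, then washed, crosslinked with 0.1% formaldehyde, proximity-ligated (BsaI/T4 ligase, 1 h, 37 °C), PCR-amplified and sequenced on an Illumina NextSeq500. Binding signal is each hexamer's read frequency for a factor divided by its frequency for the tag-only sample.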

[2] = target: T2, ELK1 (Homo sapiens, UniProt P19419 1-428); conditions: protein: recombinant; tags: N-terminal GST; dsDNA, one strand shown
T2 sequence: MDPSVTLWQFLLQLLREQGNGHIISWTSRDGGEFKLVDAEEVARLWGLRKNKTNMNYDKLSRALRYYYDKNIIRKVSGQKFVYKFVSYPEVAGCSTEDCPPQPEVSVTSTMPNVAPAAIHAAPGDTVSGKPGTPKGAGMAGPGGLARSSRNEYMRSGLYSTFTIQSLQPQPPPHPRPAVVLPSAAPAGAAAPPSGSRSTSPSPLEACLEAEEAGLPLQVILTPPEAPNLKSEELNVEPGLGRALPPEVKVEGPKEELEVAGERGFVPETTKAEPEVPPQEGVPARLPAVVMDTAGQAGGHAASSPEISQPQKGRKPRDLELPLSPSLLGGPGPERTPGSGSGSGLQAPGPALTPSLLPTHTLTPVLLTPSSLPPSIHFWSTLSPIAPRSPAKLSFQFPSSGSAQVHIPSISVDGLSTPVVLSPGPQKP
In short: as §1

[3] = target: T3, GABPA (Homo sapiens, UniProt Q06546 1-454); conditions: protein: recombinant; tags: N-terminal GST; dsDNA, one strand shown
T3 sequence: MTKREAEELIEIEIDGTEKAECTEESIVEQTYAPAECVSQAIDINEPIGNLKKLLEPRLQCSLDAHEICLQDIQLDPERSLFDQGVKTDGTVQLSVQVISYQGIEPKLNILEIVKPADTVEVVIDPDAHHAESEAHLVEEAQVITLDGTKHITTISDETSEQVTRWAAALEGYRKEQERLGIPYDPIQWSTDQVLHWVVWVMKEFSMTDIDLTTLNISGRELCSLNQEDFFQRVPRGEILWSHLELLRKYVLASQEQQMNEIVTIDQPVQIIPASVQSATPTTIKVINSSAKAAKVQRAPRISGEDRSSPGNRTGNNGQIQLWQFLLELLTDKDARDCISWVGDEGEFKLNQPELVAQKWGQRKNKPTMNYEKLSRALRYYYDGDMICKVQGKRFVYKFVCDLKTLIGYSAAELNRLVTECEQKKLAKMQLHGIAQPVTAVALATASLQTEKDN
In short: as §1

[4] = target: T4, ERG (Homo sapiens, UniProt P11308 1-479); conditions: protein: recombinant; tags: N-terminal GST; dsDNA, one strand shown
T4 sequence: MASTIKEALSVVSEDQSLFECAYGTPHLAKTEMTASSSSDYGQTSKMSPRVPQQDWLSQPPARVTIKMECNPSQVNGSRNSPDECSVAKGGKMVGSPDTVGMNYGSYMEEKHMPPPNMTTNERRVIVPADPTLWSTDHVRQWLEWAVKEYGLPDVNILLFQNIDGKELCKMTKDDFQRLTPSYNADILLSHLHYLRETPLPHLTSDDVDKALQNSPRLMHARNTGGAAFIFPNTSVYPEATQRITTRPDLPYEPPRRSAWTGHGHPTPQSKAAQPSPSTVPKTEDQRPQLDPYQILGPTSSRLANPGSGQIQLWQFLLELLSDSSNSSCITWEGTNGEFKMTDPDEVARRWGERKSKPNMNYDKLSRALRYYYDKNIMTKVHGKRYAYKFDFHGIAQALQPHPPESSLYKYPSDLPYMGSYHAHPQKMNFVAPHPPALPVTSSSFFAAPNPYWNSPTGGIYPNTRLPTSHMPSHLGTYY
In short: as §1

[5] = target: ELF1 (Homo sapiens, UniProt P32519 1-619); conditions: protein: recombinant; tags: N-terminal GST; dsDNA, one strand shown
ELF1, sequence (P32519 whole entry): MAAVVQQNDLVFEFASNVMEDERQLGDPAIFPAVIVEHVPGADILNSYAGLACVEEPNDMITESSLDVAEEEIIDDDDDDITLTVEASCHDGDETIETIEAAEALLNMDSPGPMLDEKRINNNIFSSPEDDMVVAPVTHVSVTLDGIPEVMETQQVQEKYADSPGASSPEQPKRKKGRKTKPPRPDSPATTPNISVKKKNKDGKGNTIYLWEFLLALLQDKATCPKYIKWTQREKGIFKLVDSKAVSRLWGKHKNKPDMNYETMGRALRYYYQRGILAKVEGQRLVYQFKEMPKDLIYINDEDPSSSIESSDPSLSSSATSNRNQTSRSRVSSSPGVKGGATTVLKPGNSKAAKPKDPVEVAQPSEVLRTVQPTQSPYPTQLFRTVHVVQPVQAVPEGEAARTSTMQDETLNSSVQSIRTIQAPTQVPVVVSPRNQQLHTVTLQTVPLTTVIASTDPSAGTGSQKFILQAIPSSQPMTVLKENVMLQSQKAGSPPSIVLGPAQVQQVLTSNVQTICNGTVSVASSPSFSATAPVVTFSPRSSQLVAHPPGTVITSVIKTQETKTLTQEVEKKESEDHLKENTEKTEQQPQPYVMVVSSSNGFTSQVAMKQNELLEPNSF
In short: as §1

[6] = target: T5, EHF (Homo sapiens, UniProt Q9NZC4 1-300); conditions: protein: recombinant; tags: N-terminal GST; dsDNA, one strand shown
T5 sequence: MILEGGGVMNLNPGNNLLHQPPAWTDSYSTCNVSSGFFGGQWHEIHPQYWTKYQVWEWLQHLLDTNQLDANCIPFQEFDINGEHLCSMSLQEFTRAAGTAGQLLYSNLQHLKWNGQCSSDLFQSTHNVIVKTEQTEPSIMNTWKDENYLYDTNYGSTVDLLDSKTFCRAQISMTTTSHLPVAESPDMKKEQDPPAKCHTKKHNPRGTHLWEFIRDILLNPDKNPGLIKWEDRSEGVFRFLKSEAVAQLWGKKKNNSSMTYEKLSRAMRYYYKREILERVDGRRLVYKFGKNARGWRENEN
In short: as §1

[7] = target: SPI1 (Homo sapiens, UniProt P17947 1-270); conditions: protein: recombinant; tags: N-terminal GST; dsDNA, one strand shown
In short: as §1

[8] = target: SPIB (Homo sapiens, UniProt Q01892 1-262); conditions: protein: recombinant; tags: N-terminal GST; dsDNA, one strand shown
SPIB, sequence (Q01892 whole entry): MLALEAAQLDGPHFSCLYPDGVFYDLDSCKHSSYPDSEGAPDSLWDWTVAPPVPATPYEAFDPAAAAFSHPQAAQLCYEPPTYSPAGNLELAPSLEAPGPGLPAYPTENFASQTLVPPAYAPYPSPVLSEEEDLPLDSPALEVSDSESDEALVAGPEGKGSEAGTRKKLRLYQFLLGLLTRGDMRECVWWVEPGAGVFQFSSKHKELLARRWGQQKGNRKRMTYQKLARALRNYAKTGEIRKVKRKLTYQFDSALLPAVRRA
In short: as §1

[9] = target: T6, ELK3 (Homo sapiens, UniProt P41970 1-407); conditions: protein: recombinant; tags: N-terminal GST; dsDNA, one strand shown
T6 sequence: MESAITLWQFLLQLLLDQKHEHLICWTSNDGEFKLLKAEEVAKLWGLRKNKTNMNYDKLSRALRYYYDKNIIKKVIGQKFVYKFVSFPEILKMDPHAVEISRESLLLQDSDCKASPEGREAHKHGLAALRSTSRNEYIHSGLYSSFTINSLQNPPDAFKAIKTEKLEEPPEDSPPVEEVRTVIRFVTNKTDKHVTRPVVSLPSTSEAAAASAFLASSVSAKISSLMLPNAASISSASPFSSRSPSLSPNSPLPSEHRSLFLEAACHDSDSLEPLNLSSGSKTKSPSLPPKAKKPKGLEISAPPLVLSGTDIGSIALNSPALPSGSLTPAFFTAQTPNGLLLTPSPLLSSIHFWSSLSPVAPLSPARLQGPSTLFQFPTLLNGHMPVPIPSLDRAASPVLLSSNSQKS
In short: as §1

[10] = target: T7, FEV (Homo sapiens, UniProt Q99581 1-238); conditions: protein: recombinant; tags: N-terminal GST; dsDNA, one strand shown
T7 sequence: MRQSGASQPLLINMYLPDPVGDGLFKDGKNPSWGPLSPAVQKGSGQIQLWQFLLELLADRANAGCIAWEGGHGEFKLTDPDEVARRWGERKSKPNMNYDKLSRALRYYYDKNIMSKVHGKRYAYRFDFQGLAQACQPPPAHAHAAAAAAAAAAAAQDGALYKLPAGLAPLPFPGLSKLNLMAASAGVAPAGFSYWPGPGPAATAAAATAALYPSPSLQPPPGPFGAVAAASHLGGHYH
In short: as §1

[11] = target: ETV5 (Homo sapiens, UniProt P41161 1-510); conditions: protein: recombinant; tags: N-terminal GST; dsDNA, one strand shown
ETV5, sequence (P41161 whole entry): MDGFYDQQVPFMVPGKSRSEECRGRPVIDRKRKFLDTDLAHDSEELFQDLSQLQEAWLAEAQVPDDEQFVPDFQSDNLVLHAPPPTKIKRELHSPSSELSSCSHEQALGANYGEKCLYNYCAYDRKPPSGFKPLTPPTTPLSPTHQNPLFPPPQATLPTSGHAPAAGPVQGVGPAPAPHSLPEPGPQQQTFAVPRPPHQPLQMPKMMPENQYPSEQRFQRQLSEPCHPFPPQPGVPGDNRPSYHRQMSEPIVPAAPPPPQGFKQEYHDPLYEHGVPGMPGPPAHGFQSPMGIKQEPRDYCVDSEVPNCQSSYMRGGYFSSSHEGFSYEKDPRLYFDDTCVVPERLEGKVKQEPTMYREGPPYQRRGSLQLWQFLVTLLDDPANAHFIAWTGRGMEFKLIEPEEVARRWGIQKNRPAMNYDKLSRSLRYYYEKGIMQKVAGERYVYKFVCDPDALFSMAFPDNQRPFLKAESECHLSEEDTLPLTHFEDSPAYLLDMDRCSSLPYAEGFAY
In short: as §1

[12] = target: HSF1 (Homo sapiens, UniProt Q00613 1-529); conditions: protein: recombinant; tags: N-terminal GST; chain copies: 3; dsDNA, one strand shown
HSF1, sequence (Q00613 whole entry): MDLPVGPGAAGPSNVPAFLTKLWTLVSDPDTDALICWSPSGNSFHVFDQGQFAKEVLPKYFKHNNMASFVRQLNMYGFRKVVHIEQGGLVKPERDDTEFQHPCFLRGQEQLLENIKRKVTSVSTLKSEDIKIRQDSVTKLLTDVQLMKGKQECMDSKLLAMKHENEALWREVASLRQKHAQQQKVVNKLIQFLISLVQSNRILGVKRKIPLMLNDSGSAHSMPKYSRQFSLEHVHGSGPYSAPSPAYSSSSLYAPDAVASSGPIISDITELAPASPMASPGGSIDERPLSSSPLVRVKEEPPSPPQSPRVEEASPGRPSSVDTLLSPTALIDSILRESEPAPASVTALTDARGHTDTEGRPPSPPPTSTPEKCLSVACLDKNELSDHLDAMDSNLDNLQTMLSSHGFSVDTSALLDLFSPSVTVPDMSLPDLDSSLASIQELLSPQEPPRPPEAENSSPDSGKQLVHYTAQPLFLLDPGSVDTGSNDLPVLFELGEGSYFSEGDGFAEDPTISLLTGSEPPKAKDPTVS
In short: as §1

[13] = target: T8, SPIC (Homo sapiens, UniProt Q8N5J4 1-248); conditions: protein: recombinant; tags: N-terminal GST; dsDNA, one strand shown
T8 sequence: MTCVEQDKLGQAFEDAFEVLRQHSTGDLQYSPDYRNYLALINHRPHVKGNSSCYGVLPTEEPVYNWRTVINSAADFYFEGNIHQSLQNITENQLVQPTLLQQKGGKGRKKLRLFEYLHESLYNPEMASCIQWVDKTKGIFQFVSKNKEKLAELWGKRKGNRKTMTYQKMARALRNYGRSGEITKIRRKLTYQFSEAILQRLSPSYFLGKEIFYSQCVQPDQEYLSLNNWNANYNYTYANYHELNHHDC
In short: as §1

[14] = target: ELF4 (Homo sapiens, UniProt Q99607 1-663); conditions: protein: recombinant; tags: N-terminal GST; dsDNA, one strand shown
ELF4, sequence (Q99607 whole entry): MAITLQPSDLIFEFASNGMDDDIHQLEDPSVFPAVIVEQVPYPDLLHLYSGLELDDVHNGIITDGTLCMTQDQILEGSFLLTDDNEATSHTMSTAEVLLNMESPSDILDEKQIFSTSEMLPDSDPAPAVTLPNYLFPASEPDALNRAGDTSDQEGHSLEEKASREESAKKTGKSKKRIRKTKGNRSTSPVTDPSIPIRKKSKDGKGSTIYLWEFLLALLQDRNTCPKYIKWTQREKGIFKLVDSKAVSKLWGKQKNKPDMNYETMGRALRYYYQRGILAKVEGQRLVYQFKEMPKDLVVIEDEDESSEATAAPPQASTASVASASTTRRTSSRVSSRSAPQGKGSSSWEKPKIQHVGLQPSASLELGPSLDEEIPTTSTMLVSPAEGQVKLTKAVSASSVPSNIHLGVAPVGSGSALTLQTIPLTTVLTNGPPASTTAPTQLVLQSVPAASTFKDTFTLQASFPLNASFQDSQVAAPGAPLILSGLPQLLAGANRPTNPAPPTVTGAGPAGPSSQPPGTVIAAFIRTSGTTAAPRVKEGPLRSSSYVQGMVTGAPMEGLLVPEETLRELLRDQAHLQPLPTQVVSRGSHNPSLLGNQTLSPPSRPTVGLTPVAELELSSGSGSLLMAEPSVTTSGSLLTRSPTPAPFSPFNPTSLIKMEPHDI
In short: as §1

[15] = target: T9, ELK4 (Homo sapiens, UniProt P28324-2 1-405); conditions: protein: recombinant; tags: N-terminal GST; dsDNA, one strand shown
T9 sequence: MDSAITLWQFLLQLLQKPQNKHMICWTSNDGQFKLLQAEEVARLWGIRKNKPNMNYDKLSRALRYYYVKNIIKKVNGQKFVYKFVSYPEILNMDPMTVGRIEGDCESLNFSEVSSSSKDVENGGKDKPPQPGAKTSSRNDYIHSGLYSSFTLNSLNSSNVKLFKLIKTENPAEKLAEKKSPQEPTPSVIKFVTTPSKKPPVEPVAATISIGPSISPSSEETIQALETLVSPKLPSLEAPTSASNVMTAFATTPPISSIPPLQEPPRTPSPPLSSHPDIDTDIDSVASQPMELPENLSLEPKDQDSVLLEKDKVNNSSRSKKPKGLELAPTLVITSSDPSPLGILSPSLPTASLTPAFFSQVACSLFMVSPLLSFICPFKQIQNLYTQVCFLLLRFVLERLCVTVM
In short: as §1

[16] = target: T10, ETV2 (Homo sapiens, UniProt O00321 1-342); conditions: protein: recombinant; tags: N-terminal GST; dsDNA, one strand shown
T10 sequence: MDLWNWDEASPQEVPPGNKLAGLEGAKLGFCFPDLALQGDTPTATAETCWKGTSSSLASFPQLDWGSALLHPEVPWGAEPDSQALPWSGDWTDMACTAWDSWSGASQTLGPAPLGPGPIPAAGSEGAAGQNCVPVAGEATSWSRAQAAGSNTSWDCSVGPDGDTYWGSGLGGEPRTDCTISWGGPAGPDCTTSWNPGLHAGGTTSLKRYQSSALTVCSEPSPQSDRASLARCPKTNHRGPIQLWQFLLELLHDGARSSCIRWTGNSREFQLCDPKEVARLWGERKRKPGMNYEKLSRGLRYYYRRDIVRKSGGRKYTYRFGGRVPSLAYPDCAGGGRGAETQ
In short: as §1

[17] = target: T11, ELF3 (Homo sapiens, UniProt P78545 1-371); conditions: protein: recombinant; tags: N-terminal GST; dsDNA, one strand shown
T11 sequence: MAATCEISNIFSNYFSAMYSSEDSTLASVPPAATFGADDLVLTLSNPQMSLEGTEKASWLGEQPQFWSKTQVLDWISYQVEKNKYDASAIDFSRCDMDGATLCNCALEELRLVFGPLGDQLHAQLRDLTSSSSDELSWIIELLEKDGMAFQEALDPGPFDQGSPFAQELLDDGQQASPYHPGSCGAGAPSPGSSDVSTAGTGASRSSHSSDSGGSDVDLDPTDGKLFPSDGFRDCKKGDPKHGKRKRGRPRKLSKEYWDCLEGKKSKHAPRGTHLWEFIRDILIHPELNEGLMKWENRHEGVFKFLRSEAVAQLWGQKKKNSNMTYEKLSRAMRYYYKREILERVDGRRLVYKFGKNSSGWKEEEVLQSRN
In short: as §1

[18] = target: CRX (Homo sapiens, UniProt O43186 1-299); conditions: protein: recombinant; tags: N-terminal GST; dsDNA, one strand shown
CRX, sequence (O43186 whole entry): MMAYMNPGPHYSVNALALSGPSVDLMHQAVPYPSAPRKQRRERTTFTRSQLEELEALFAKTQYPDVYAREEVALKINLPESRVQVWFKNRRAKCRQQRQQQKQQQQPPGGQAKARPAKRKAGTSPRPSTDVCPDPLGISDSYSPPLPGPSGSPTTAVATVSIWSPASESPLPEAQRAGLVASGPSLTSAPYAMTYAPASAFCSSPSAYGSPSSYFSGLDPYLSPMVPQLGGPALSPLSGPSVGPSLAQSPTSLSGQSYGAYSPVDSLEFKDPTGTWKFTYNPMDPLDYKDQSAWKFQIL
In short: as §1

[19] = target: ETV1 (Homo sapiens, UniProt P50549 1-477); conditions: protein: recombinant; tags: N-terminal GST; dsDNA, one strand shown
ETV1, sequence (P50549 whole entry): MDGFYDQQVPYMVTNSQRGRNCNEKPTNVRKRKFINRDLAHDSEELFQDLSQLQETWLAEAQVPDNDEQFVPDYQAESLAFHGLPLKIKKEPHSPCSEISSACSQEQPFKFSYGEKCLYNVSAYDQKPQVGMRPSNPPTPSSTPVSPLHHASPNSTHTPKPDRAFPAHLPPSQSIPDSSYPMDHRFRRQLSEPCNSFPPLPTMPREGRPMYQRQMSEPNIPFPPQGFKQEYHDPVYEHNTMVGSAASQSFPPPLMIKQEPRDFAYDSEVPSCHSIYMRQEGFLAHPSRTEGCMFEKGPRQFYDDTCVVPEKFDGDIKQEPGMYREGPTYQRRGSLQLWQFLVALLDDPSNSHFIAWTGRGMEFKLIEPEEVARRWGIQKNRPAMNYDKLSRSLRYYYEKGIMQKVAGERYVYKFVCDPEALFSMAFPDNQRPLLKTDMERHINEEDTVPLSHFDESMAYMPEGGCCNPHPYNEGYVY
In short: as §1

**Q.** Which results are given for GCCCTT?
**A.** binding signal [1]: 1.23 fold enrichment (6-mer frequency, TF over GST control); binding signal [2]: 1.11 fold enrichment (6-mer frequency, TF over GST control); binding signal [3]: 1.18 fold enrichment (6-mer frequency, TF over GST control); binding signal [4]: 1.16 fold enrichment (6-mer frequency, TF over GST control); binding signal [5]: 1.25 fold enrichment (6-mer frequency, TF over GST control); binding signal [6]: 1.19 fold enrichment (6-mer frequency, TF over GST control); binding signal [7]: 1.22 fold enrichment (6-mer frequency, TF over GST control); binding signal [8]: 1.28 fold enrichment (6-mer frequency, TF over GST control); binding signal [9]: 1.24 fold enrichment (6-mer frequency, TF over GST control); binding signal [10]: 1.19 fold enrichment (6-mer frequency, TF over GST control); binding signal [11]: 1.16 fold enrichment (6-mer frequency, TF over GST control); binding signal [12]: 1.11 fold enrichment (6-mer frequency, TF over GST control); binding signal [13]: 1.1 fold enrichment (6-mer frequency, TF over GST control); binding signal [14]: 1.13 fold enrichment (6-mer frequency, TF over GST control); binding signal [15]: 1.19 fold enrichment (6-mer frequency, TF over GST control); binding signal [16]: 1.28 fold enrichment (6-mer frequency, TF over GST control); binding signal [17]: 1.29 fold enrichment (6-mer frequency, TF over GST control); binding signal [18]: 1.06 fold enrichment (6-mer frequency, TF over GST control); binding signal [19]: 1.17 fold enrichment (6-mer frequency, TF over GST control)
